Measured values taken from PubChem BioAssay.
“And” between values parts separate entries of the source, which are not always exact repeats. Equal entries are not always repeated. Results filed as inconclusive are left out. For some of these results: Potency and affinity values are given separately. The source made the active and inactive calls. Unless noted, the rule behind the calls is not given here.

Tests used:
[1] = compounds altering circadian rhythm period length – cell-based, LOPAC library, luminescence reporter (AID 2774); conditions: circadian reporter cells, at 7 µM, actives lie on both sides;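 note: values are relative to mean of DMSO wells on each plate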
[2] = compounds altering viability of human ES cells (AID 493140); conditions: human embryonic stem cell survival screen; stronger effect = higher value;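 note: cells exposed to compounds for four days before counting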
[3] = system: Hepatitis C virus NS3 helicase; experiment: blockers of NS3h binding to ssDNA – biochemical, fluorescence polarization, LOPAC1280 library, primary screen (AID 687035; in the data active = inhibition above about 37%); conditions: Purified HCV NS3 helicase, Cy5-dT15 ssDNA binding fluorescence polarization; stronger effect = higher value; concentration not given here
[4] = compounds altering Cy5-DNA-NS3h complex signal – biochemical, LOPAC1280, artefact control for HCV NS3 helicase inhibitor project (AID 687037); conditions: Cy5-DNA-NS3h complex fluorescence interference counterscreen
[5] = system: Aerobactin synthetase IucA (Klebsiella pneumoniae, hypervirulent); experiment: biochemical IucA inhibition screen of LOPAC library by absorbance (AID 1346212); conditions: IucA enzyme assay, absorbance (OD) readout; stronger effect = lower value;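 tested at 8 µM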;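 note: 100% = no compound wells and 0% = no enzyme wells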
[6] = blockers of cellular phospholipid synthesis – cell-based, LOPAC library, screen 4, primary screen (AID 1347384); conditions: animal cells, phospholipid biosynthesis inhibition screen; at 10 µM
[7] = biological target: ATP-dependent translocase ABCB1 (Homo sapiens) (UniProt P08183); experiment: P-glycoprotein substrate transport blockade – cell-based (AID 377; in the data active = fluorescence slope change above about 50%); conditions: MDR1-expressing cells, fluorescent substrate accumulation slope; stronger effect = higher value; concentration not given here
[8] = blockers of polyQ-driven CASP3 activation – cell-based (AID 1583); conditions: polyglutamine-induced caspase-3 activation, cell assay; stronger effect = higher value;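 tested at 10 µM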
[9] = restoration of touch response, mutant HTT neurons – whole organism, C. elegans mechanosensory neurons, N-terminal huntingtin (AID 1599); conditions: C. elegans polyQ-huntingtin mechanosensory neurons, stronger effect = higher value
[10] = glutamate transport activators, MN-1 cells, MN-1 cell line (AID 1612); conditions: MN-1 motor neuron cells, stronger effect = higher value;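 note: tested at 1 µM final; 0% = mean of DMSO vehicle wells on each plate; positive means more glutamate uptake than control and negative means less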
[11] = GFP-Q80 aggregate reduction, neuronal-like cells, cell-based, NGF-treated PC12, GFPQ80 (AID 1614); conditions: PC12 NGF-treated GFP-polyQ80 inclusion reduction;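 note: lower means fewer inclusions and 0 means no inclusions at all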
[12] = 75Q-TubH aggregate inhibition, S. cerevisiae, yeast (AID 1616); conditions: S. cerevisiae 75Q-TubH polyglutamine aggregation suppression; stronger effect = higher value

ATP-dependent translocase ABCB1 (Homo sapiens), sequence (P08183 whole entry, looked up): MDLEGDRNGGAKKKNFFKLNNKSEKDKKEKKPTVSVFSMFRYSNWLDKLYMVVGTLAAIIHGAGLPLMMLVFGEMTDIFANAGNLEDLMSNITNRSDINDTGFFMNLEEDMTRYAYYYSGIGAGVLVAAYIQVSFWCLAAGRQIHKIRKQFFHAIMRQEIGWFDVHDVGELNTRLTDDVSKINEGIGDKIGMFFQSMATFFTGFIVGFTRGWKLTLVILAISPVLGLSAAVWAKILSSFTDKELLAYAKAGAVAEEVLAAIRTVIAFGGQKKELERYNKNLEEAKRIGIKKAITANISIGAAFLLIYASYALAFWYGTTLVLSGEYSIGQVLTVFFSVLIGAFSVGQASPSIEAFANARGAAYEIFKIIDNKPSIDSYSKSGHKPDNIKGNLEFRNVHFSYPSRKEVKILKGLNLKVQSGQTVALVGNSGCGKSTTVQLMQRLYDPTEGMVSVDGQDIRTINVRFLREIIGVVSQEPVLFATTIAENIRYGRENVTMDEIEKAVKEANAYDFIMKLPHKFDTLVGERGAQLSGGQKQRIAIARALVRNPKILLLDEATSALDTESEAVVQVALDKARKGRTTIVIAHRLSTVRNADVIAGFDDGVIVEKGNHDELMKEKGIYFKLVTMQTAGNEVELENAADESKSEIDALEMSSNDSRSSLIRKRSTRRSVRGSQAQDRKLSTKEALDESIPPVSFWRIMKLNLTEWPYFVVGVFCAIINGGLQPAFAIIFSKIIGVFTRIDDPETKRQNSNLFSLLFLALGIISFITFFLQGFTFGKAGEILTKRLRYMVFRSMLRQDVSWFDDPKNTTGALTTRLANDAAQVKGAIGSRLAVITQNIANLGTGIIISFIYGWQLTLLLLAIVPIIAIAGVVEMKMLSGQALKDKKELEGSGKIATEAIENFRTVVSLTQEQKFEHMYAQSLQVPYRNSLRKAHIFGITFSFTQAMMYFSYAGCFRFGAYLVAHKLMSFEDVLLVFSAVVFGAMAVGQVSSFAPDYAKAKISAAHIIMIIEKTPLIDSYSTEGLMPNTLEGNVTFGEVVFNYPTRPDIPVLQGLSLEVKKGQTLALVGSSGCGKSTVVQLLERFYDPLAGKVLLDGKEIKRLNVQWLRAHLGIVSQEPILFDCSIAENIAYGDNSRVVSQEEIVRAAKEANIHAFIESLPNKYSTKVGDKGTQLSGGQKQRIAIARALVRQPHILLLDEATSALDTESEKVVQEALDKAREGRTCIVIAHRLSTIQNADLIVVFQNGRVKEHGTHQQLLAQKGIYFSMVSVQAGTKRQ

SMILES	period change [1]	survival [2]	inhibition [3]	fluorescence ratio (interference) [4]	remaining activity [5]	outcome [6]	fluorescence slope change [7]	inhibition [8]	rescue above control [9]	glutamate uptake change [10]	inclusion score [11]	aggregation suppression score [12]
O=c1[nH]c2ccccc2n1CCCN1CCC(n2c(=O)[nH]c3cc(Cl)ccc32)CC1	-0.195 h (inactive)	7.33 (inactive)	-3% (inactive)	1 (inactive)	105% (inactive)	inactive						
CCCCCCCCC(=O)NCc1ccc(O)c(OC)c1	0.08 h (inactive)											
CCC1(CC)C(=O)C=CNC1=O		10.8 (inactive)					54.5% (active)	13.3% and -20.6%	1.62 and 19.3	-11.1% and -15%	2	0.581 and 1.33
CC(C)(C)NCC(O)c1cc(Cl)c(N)c(Cl)c1 (stereo unspecified)		11.5 (inactive)					-2.7% (inactive)	5.01%	-3.16	-4.4%	2	1.64
NC(=O)CN1CCCC1=O	0.015 h (inactive)	17.8 (inactive)	-4% (inactive)	1 (inactive)	110% (inactive)	inactive	61.1% (active)	13.3%	-11	-1.66%	2	1.37
CC(=O)Nc1cc([As](=O)(O)O)ccc1O								-3.61%	-5.17	-5.59%	2	1.35
Cc1cccc(C)c1NC1=NCCCS1	-0.19 h (inactive)	6.75 (inactive)	-2% (inactive)	1 (inactive)	121% (inactive)	inactive	18% (inactive)	-1.23%	-0.14	-9.68%	2	1.27
CC(C)[N+](C)(CCC(C(N)=O)(c1ccccc1)c1ccccc1)C(C)C		6.08 (inactive)						22%	-11.8	20%	1.5	1.25
COc1c2c(cc3c1OCO3)CCN(C)C2		4.08 (inactive)					4% (inactive)					
COc1ccc(Cc2nccc3cc(OC)c(OC)cc23)cc1OC	-0.02 h (inactive)	5.5 (inactive)	-1% (inactive)	1 (inactive)	119% (inactive)		84.8% (active)	3.42%	14.9	-13.9%	2	1.65
C[C@H]1C(=O)O[C@@H]2CCN3CC=C(COC(=O)[C@](C)(O)[C@]1(C)O)[C@H]23		1.5 (inactive)					24.9% (inactive)	11.2%	10.3	4%	2	1.12
